Source: PubChem BioAssay
Most compounds without a hit are left out; they make up all but 21% or so of the library.
Shiga toxin inh: Shiga toxin inhibition | Vero cells, Shiga toxin protein synthesis inhibition reporter | inhibition, % at 38.7 µM | 290,000 compounds, 9.2% hits; in the data active = inhibition mostly above about 28%, no sharp cut-off; inactive = mostly below about 43%; also: 0% is about no effect
HCMV antiviral: human cytomegalovirus inhibition; activity change, negative = inhibition, % at 57.5 µM; 410,000 compounds, 4.5% hits; HFF cells, HCMV-luciferase reporter, 72 h; stronger effect = lower value; in the data active = activity change below about -60%; inconclusive = no clear call, values can overlap the other calls; inactive = above about -39%; also: % is scaled to controls: 0 for no effect and ±100 for the full control effect
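Steps: HFFs plated, 16 h 37C; compounds added; HCMV-luciferase added to MOI 1 PFU/cell; 72 h 37C; OneGlo reagent, 5 min room temperature; luminescence read, normalized to controls.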
HCV inhibitor: HCV inhibition; Huh7.5.1 HCVcc-Cre infection, luciferase reporter, 44 h; Potency, µM (top dose mostly 41.8 µM), for the others: at the top dose activity change, negative = inhibition, most hits filed as inhibitors; 340,000 compounds, 3.4% hits; AID 651820; also: potency is read from the fitted curve at half-maximal effect; % is scaled to controls: 0 for no effect and ±100 for the full control effect
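Infectious HCVcc-Cre (~0.5 moi) was added to cells just after compound, with cells seeded 4 h earlier at 1,000 per well. Luciferase activity after 44 h culture reported infection; substrate was incubated 15 min at room temperature before reading.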
CHX counter: counter-screen hit for Shiga toxin inhibitors, cycloheximide. 300,000 compounds, 12% hits. cell reporter, cycloheximide protein synthesis inhibition counterscreen. max response, %; in the data active = max response mostly above about 13%, no sharp cut-off; inactive = mostly below about 14%; also: read at 38.3 µM for the half of the compounds with a filed dose; 0% is about no effect
Pf growth 96h: inhibits malaria parasite growth, 96 h. P. falciparum luciferase reporter growth, 96 h. Potency, µM (doses to about 28.7 µM), for the others: top-dose activity change, negative = inhibition, most hits filed as inhibitors. 320,000 compounds, 6.9% hits. AID 504834; also: potency is read from the fitted curve at half-maximal effect; % is scaled to controls: 0 for no effect and ±100 for the full control effect
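Compounds incubated with erythrocytes infected by luciferase-expressing P. falciparum (2% hematocrit, 0.05% parasitemia final) for 96 hours, 37 C in 5% CO2. Growth inhibition scored as decreased luciferase luminescence.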
Pf growth 48h: P. falciparum growth inhibition at 48 hours (one generation) | P. falciparum luciferase growth in erythrocytes, 48 h | Potency, µM (titrated, usually from 28.7 µM), for the others: at the top dose activity change, negative = inhibition, hits mostly inhibitors | 310,000 compounds, 5.9% hits | AID 504832; also: potency is read from the fitted curve at half-maximal effect; % is scaled to controls: 0 for no effect and ±100 for the full control effect
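Luciferase-expressing parasites in RBCs, 2% Hct / 0.1% parasitemia final; RPMI 1640 + 0.5% Albumax; 37 C, 5% CO2, one generation; luminescence read-out, lower signal = inhibition.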
Active calls of the source: *; ? = inconclusive; . = no result given; + = active, no number; [ ] = dose if it differs, or a comment. Unless noted, calls follow the shape of the dose curve; as a rule, active = well fitted inhibition curve with a large enough effect; inconclusive = small, poorly fitted or top-dose-only effect, or another doubt; inactive = no such curve, though single readings can be large or run the other way.

SMILES	Shiga toxin inh	HCMV antiviral	HCV inhibitor	CHX counter	Pf growth 96h	Pf growth 48h
O=C(Nc1cccc(S(=O)(=O)C(F)F)c1)c1ccc(Cl)c(S(=O)(=O)N2CCOCC2)c1	-9	?	13µM*	10	.	9.3µM*
Cc1csc(NC(=O)CSc2nnc(-c3ccncc3)o2)n1	30	-1	-27%	16*	14%	81%
CC(C)(C)C(=O)N1CCN(c2nc3ccccc3s2)CC1	76*	0	-29%	57*	179%	116%
Cc1cc(Cl)ccc1N=c1ssnc1Cl	-14	-24	-24%	4	4%	.
CC(=C/c1ccccc1)/C=N/NC(=O)c1ccccn1	23*	7	1%	33*	13%	?
CCn1c(C(=O)NCc2ccccc2)cc2sc(Cl)cc21	.	-23	.	.	.	.
O=C(COC(=O)CNC(=O)C1CCCCC1)Nc1ccc2c(c1)OCCO2	43	44	16%	26*	26%	?
CCNc1nc(NCc2ccccc2)nc(SCC(=O)Nc2ccccc2)n1	-10	39	25µM*	-6	?	?
O=C(Nc1cccc(S(=O)(=O)N2CCCC2)c1)c1cccc(S(=O)(=O)N2CCOCC2)c1	.	-13	?	.	?	12µM*
O=C(N/N=C/c1cc(Cl)c(O)c(Cl)c1)c1cc2c(ccc3ccccc32)o1	158	?	-5%	37*	?	12µM*
Cc1cccc(C(=O)N(Cc2nc3ccccc3c(=O)[nH]2)C2CCCC2)c1	-10	23	-18%	1	22%	-29%
O=C(N/N=C/c1ccco1)c1cc(-c2ccncc2)nc2ccccc12	-10	29	-14%	4	8%	30%
Cc1cccc(N(Cc2ccccc2)C(=O)c2ccc(C)c(S(=O)(=O)N3CCOCC3)c2)c1	.	?	?	.	?	7.4µM*
O=C(CNC1CCCCCC1)Nc1ccccc1N1CCCCC1	-8	-29	?	-4	?	?
N=c1c2c(n(Cc3ccccc3)c3c1CCC3)CCC2	-13	-97*	?	-1	0.13µM*	0.41µM*
COc1ccccc1OCC(=O)Nc1ccc(NC(=O)COc2ccccc2OC)cc1	-8	30	?	6	-24%	?
COc1ccc(OC)c(Nc2ncnc3c2cnn3-c2ccccc2)c1	44	2	-36%	21*	22%	2%
O=C(NCc1ccccc1Cl)C(=O)NCC(c1ccc2c(c1)OCO2)N1CCOCC1 (stereo not drawn)	.	2	.	.	.	.
COc1ccc(C(=O)n2cnc(N)n2)cc1	-8	15	14%	-1	.	2%
CC(C)c1ccc(NC(=O)C2CCCN(S(=O)(=O)c3ccc4[nH]c(=O)ccc4c3)C2)cc1 (stereo not drawn)	.	-92*	.	.	.	.
Cc1ccccc1C(=O)N1CCC[C@H]1C(=O)N1CCC[C@H]1C(=O)NCc1ccccn1	.	12	.	.	.	.
CCOC(=O)c1cc(-c2ccccc2)n(CC(=O)Nc2cc(Cl)c(OC)cc2OC)c1C	.	33	.	.	.	.
O=C1/C(=C/c2ccccn2)SC(=S)N1Nc1ncc(C(F)(F)F)cc1Cl	.	51	-7%	.	.	.
COc1ccc(Cc2nnc(NC(=O)Nc3cccc(OC)c3)s2)cc1	-5	14	5%	-6	25%	22%[0.00184 µM]
O=P(Cc1ccccc1)(c1ccccc1)c1ccccc1	-6	-31	15%	1	1%	0%
SMILES	Shiga toxin inh	HCMV antiviral	HCV inhibitor	CHX counter	Pf growth 96h	Pf growth 48h
CC(=O)Nc1ccc(NC(=O)CCCSc2nc3ccccc3s2)cc1	24	10	?	19*	-19%	36%
O=C(COC(=O)C1(c2ccccc2)CC1)NNC(=O)c1ccccc1	.	1	8%	.	-4%	0%
CS(=O)(=O)c1ccc(Cl)c(C(=O)NC2CCSc3ccccc32)c1 (stereo not drawn)	37	22	1%	22*	2%	0%
Cc1nc(-c2ccc(Cl)cc2)sc1CCNC(=O)C(=O)Nc1ccc2c(c1)OCCO2	.	-25	.	.	.	.
CCCCn1c(N)c(N(CC(C)C)C(=O)c2cccc(OCc3ccccc3)c2)c(=O)[nH]c1=O	.	-20	?	.	?	?
CCOC(=O)c1cc(-c2ccccc2)n(CC(=O)Nc2ccccc2OCC)c1C	.	-16	.	.	.	.
CCc1nnc(NS(=O)(=O)c2ccc(N/C=C\C(=O)c3ccc(C)cc3)cc2)s1	103*	81	2%	28*	134%	59%
COc1ccc(C(Nc2ccccn2)c2c(NC(=O)c3ccco3)sc(C)c2C)cc1OC (stereo not drawn)	26	?	-13%	22*	5.2µM*	?
COc1ccc(OC)c2c1cc(C(=O)N[C@H](C(=O)N1CCC[C@H]1C(=O)O)C(C)C)n2C	-1	15	-17%	-3	?	19%
COc1ccc(C(=O)Nc2ccc(Nc3ccccc3)cc2)cc1Br	.	-33	8.9µM*	.	.	.
CCOC(=O)/C(=N\Nc1ncnc2ccccc12)c1ccc(OC)cc1	45	134	5%	27*	189%	168%
O=C1CN=C(c2ccc[nH]2)c2cc(Cl)ccc2N1	-3	-94*	0%	-10	70%	-9%
CC1(C)Oc2ccc3ccc(=O)oc3c2[C@@H](O)[C@H]1O	.	-24	3.2µM*	.	31%	29%
C/C=C(/C)C(=O)OC1c2c(ccc3ccc(=O)oc23)OC(C)(C)C1OC(=O)/C(C)=C\C (stereo not drawn)	-7	-23	-49%	-4	1.5µM*	?
CCc1ccc2nc(N3CCN(C(=O)C(C)(C)C)CC3)sc2c1	55*	-30	?	23*	?	15%
COc1cc(C(=O)OCC(=O)N(C)Cc2ccccc2)cc(OC)c1OC	4	-26	-23%	-2	?	?
COc1ccc(C2N(c3cc(Cl)ccc3OC)C(=O)C3CCCN32)c(OC)c1 (stereo not drawn)	10	6	-4%	-8	0.93µM*	.
c1ccc(OCCCc2nc(-c3ccccn3)no2)cc1	42*	-106*	-7%	34*	.	93%
Cc1ccccc1-n1c(SCC(=O)c2c(N)n(C)c(=O)n(C)c2=O)nc2sc3c(c2c1=O)CCCC3	-1	17	?	-3	0.93µM*	3.7µM*
